# Source: PubChem BioAssay AID1159580 (chemical genetic matrix, 2015)
# Among all 5,500 compounds or so, about 2,000 (36%) were called active. Roughly 18% stayed inconclusive and do not appear here. The list shows a part of the results. Values without a mark were called inactive. Rule as the data show it: active = normalized growth mostly below about 0.91 (no sharp cut-off); inconclusive = no clear call, values can overlap the other calls; inactive = mostly above about 0.92.
# Assay: chemical genetic growth profiling, strain panel (AID 1159580);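 also: tested at 20 µM; growth read once vehicle control cultures reached saturation at 30 °C; 1 = growth at the plate median or of vehicle wells; lower values mean less growth of the strain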
# Conditions: S. cerevisiae deletion strains, growth OD
smiles,measurement,setting,value
O=C(c1ccccc1)c1cc2c(cc1Br)OCCO2,normalized growth,"locus YAL013W, strain DEP1, stronger effect = lower value",0.908 (active)
same,normalized growth,"locus YBR229C, strain ROT2, stronger effect = lower value",0.953
same,normalized growth,"locus YDL101C, strain DUN1, stronger effect = lower value",0.897 (active)
same,normalized growth,"locus YDL134C, strain PPH21, stronger effect = lower value",0.942
same,normalized growth,"locus YDR150W, strain NUM1, stronger effect = lower value",0.927
same,normalized growth,"locus YEL061C, strain CIN8, stronger effect = lower value",0.904 (active)
same,normalized growth,"locus YGR078C, strain PAC10, stronger effect = lower value",0.922 (active)
same,normalized growth,"locus YHR030C, strain SLT2, stronger effect = lower value",0.304 (active)
same,normalized growth,"locus YHR087W, strain rtc3, stronger effect = lower value",0.989
same,normalized growth,"locus YJR043C, strain POL32, stronger effect = lower value",0.906 (active)
same,normalized growth,"locus YJR075W, strain HOC1, stronger effect = lower value",0.93
same,normalized growth,"locus YKL190W, strain CNB1, stronger effect = lower value",0.845 (active)
same,normalized growth,"locus YLR039C, strain RIC1, stronger effect = lower value",0.486 (active)
same,normalized growth,"locus YLR058C, strain SHM2 (second series), stronger effect = lower value",0.956
same,normalized growth,"locus YLR085C, strain ARP6, stronger effect = lower value",0.419 (active)
same,normalized growth,"locus YLR262C, strain YPT6, stronger effect = lower value",0.524 (active)
same,normalized growth,"locus YML094W, strain GIM5, stronger effect = lower value",0.852 (active)
same,normalized growth,"locus YMR219W, strain ESC1, stronger effect = lower value",0.952
same,normalized growth,"locus YMR263W, strain SAP30, stronger effect = lower value",0.921
same,normalized growth,"locus YNL153C, strain GIM3, stronger effect = lower value",0.91 (active)
same,normalized growth,"locus YNL298W, strain CLA4 (second series), stronger effect = lower value",0.7 (active)
same,normalized growth,"locus YNL322C, strain KRE1, stronger effect = lower value",0.955
same,normalized growth,"locus YNR030W, strain Alg12, stronger effect = lower value",0.811 (active)
same,normalized growth,"locus YPL055C, strain LGE1, stronger effect = lower value",0.845
same,normalized growth,"locus YPL241C, strain CIN2, stronger effect = lower value",0.823 (active)
same,normalized growth,"locus YPR135W, strain CTF4, stronger effect = lower value",0.445 (active)
